Experimental data from PubChem BioAssay AID2540 (Sanford-Burnham Center for Chemical Genomics, 2010).
Out of some 330,000 compounds screened, about 4,100 (1.2%) were called active. The sample holds actives, similar compounds and a random draw of the others, so the mix is not that of the screen. No stated cut-off is given here; in the data, active means inhibition above about 50%; inactive means the rest.

Target: Sentrin-specific protease 8 (Homo sapiens) (UniProt Q96LD8)
Experiment: SENP8 protease inhibitors, primary screen, biochemical, luminescence (AID 2540)
Settings: purified SENP8, Z-RLRGG-aminoluciferin cleavage, at 10 µM, stronger effect = higher value

Sentrin-specific protease 8 (Homo sapiens), sequence (Q96LD8 whole entry, looked up): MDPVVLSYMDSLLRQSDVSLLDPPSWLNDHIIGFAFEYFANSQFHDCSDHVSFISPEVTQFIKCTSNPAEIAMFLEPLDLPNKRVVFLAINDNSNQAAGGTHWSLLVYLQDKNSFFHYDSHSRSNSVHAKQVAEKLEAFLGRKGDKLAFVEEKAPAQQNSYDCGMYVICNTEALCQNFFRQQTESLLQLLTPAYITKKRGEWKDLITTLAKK

SMILES	inhibition
COc1cccc(-c2nc3ccc(N4CCN(C)CC4)cc3[nH]2)c1	57.4% (active)
CN(C)P(=S)(Nc1ccccc1)C(Cl)(Cl)Cl (stereo not given)	-7.38% (inactive)
COc1ccccc1CN1CCN(C(=O)Cc2ccccc2)CC1	-9.12% (inactive)
Cc1nc2ccc(N3CCN(C)CC3)cc2nc1C	-5.08% (inactive)
CN1CCN(c2cc(N3CCNCC3)ccc2[N+](=O)[O-])CC1	2.96% (inactive)
CCOc1ccc(CN(CCCl)CCCl)cc1C(=O)OC	-7.06% (inactive)
CCOC(=O)c1c(N)n(Cc2ccccc2)c2nc3ccccc3nc12	9.31% (inactive)
CC(=O)c1ccc(OC(NC(=O)Cc2ccccc2)C(Cl)(Cl)Cl)cc1 (stereo not given)	-0.124% (inactive)
COc1cc(Cn2c(N)c(C(=O)NCc3ccco3)c3nc4ccccc4nc32)cc(OC)c1OC	90.9% (active)
CCOC(=O)c1c(N)n(CCN2CCOCC2)c2nc3ccccc3nc12	2.3% (inactive)
